According to PubChem BioAssay (NCI):
About 83,000 compounds went through this panel and 20% of them were active in at least one assay; those are over-represented in the sample as a whole.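 Method: cells in 96-well plates; compound added at one concentration; 48 h incubation; percent growth measured; values under 10 scored active.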 Values without a mark were called inactive. Activity calls are given as the source filed them.

Test system: SK-OV-3 ovarian
Assay: NCI-60 one-dose screen, 48 h (100 = growth as untreated, 0 = no growth, -100 = all killed)
Details: 10 µM unless noted

SMILES | growth
CC1(C)CC[C@]2(C(=O)O)CC[C@]3(C)C(=CC[C@@H]4[C@@]5(C)C/C(=C/c6cccnc6)[C@H](O)C(C)(C)[C@@H]5CC[C@]43C)[C@@H]2C1 | 1.32% [100 µM] (active)
CCC(Br)(CC)C(=O)c1ccc(OCC(=O)O)c(Cl)c1Cl | 94.3%
O=C(N/N=C\c1cc(Cl)ccc1O)N/N=C/c1cc(Cl)ccc1O | 73.7%
C=C(C)[C@@H]1CC[C@]2(C(=O)NCCNCCNC(=O)OC(C)(C)C)CC[C@]3(C)[C@H](CC[C@@H]4[C@@]5(C)CCC(=O)C(C)(C)[C@@H]5CC[C@]43C)[C@@H]12 | 49.8% [100 µM]
Cc1cc(C)c(O)c(CNCCCNCc2cc(C)cc(C)c2O)c1 | 89.3%
O=C(Nc1ccc(C(=O)/C=C/c2ccc(N3CCOCC3)cc2)cc1)Nc1ccc([N+](=O)[O-])cc1 | 90.5%
C[C@H]1[C@H](C)CC[C@]2(C(=O)N3CCN(C)CC3)CC[C@]3(C)C(=CC[C@@H]4[C@@]5(C)C/C(=C/c6ccco6)C(=O)C(C)(C)[C@@H]5CC[C@]43C)[C@H]12 | 59.3% [100 µM]
Nc1nc(Cl)c2ncn(Cc3cc4c(cc3I)OCO4)c2n1 | 58.7%
CC1(C)OC2[C@@H](CNC(=O)NC(=O)NC(=O)CI)O[C@@H](n3cnc4c(NC(=O)Nc5ccccc5)ncnc43)[C@H]2O1 (stereo not given in full) | 105%
CC1Cc2c(Cl)ncnc2N(C)c2ccccc21 (stereo not given) | 15.8%
C=C(C)[C@@H]1CC[C@]2(COCCCN)CC[C@]3(C)[C@H](CC[C@@H]4[C@@](C)(CCCNCCCN)[C@H](C(=C)C)CC[C@]43C)[C@@H]12 | -60.4% [100 µM] (active)
O=[N+]([O-])c1ccc(O)c(-c2nc3ccccc3s2)c1 | 81.2%
COc1cc2c(cc1OC(C)=O)C(=O)CCCC2 | 117%
COc1ccc(CC(C#N)c2ccc(Cl)cc2)cc1 (stereo not given) | 89.3%
COc1ccc(N(c2nc(-c3ccc([N+](=O)[O-])cc3)cs2)C(C)C)cc1 | 81.7%
C=C(C)[C@@H]1CC[C@]2(C)[C@H](CC[C@@H]3[C@@H]([C@@](C)(O)CCC=C(C)C)CC[C@]32C)[C@@]1(C)CCC(=O)O | 18.4% [100 µM]
CCOc1ccc(S(=O)(=O)Nc2ccc3c(c2)N(S(=O)(=O)CC)CCC3)cc1 | 72.7%
Cc1cnc(N)nc1OCCNC(=O)c1cccc(-c2ccc(S(=O)(=O)Nc3ccc4c(c3)N(C(=O)C3CC3)CCC4)cc2)c1 | 98.8%

Test system: IGROV1 ovarian
Assay: as above
Details: 10 µM unless noted

SMILES | growth
O=C1CN(Cc2ccc(C(=O)NO)cc2)C(=O)[C@@H](Cc2ccccc2)N1 | 106%
COc1ncc(-c2ccc3nccc(C#CCCCCC(=O)NO)c3c2)cc1NS(=O)(=O)c1ccc(F)cc1F | -21.6% (active)
CCCCCN(CCCCC)CCCCCCCCN1CCCc2ccccc21 | 76.4%
CC1Cc2c(Cl)ncnc2N(C)c2ccc(O)cc21 (stereo not given) | 103%
FC(F)(F)c1ccc2c(c1)Sc1ccccc1N2 | 92.6%
CCOc1cc(/C=N\NC(=O)N/N=C/c2ccc(O)c(OCC)c2)ccc1O | 59.4%
CC1(C)CC[C@]2(C(=O)O)CC[C@]3(C)[C@H](CC[C@@H]4[C@@]5(C)CCC(=O)C(C)(C)[C@@H]5CC[C@]43C)[C@H]2[C@H]1OC(=O)C(F)(F)F | -64.7% [100 µM] (active)
[2H]C1([2H])CCN(C(=O)C2CC2)c2cc(NS(=O)(=O)c3ccc(-c4cccc(C(N)=O)c4)cc3)ccc21 | 32.4%
CCOC(=O)c1sc2nc(-c3cc(OC)c(OC)c(OC)c3)nc(N3CCOCC3)c2c1C | 50.5%
O=C(CCN1CCCCC1)c1ccc(Cl)cc1 | 107%
O=C1CC(C(F)(F)F)Cc2nc3ccc(Br)cc3cc21 (stereo not given) | 73.4%
NC(=O)c1cccc(-c2ccc(S(=O)(=O)Nc3ccc4c(c3)N(C(=O)C3CC3)CCC4)cc2)c1 | 37.1%
CCOC(=O)CCC[P+](c1ccccc1)(c1ccccc1)c1ccccc1 | 65.8%
CC1(C)CC[C@]2(C(=O)O)CC[C@]3(C)C(=CC[C@@H]4[C@@]5(C)C/C(=C/c6cccnc6)[C@H](O)C(C)(C)[C@@H]5CC[C@]43C)[C@@H]2C1 | 2.18% [100 µM] (active)
O=C(N/N=C\c1cc(Cl)ccc1O)N/N=C/c1cc(Cl)ccc1O | 49.1%
C=C(C)[C@@H]1CC[C@]2(C(=O)NCCNCCNC(=O)OC(C)(C)C)CC[C@]3(C)[C@H](CC[C@@H]4[C@@]5(C)CCC(=O)C(C)(C)[C@@H]5CC[C@]43C)[C@@H]12 | 34.7% [100 µM]

SMILES | growth
Cc1cc(C)c(O)c(CNCCCNCc2cc(C)cc(C)c2O)c1 | 62%
O=C(Nc1ccc(C(=O)/C=C/c2ccc(N3CCOCC3)cc2)cc1)Nc1ccc([N+](=O)[O-])cc1 | 72.5%
C[C@H]1[C@H](C)CC[C@]2(C(=O)N3CCN(C)CC3)CC[C@]3(C)C(=CC[C@@H]4[C@@]5(C)C/C(=C/c6ccco6)C(=O)C(C)(C)[C@@H]5CC[C@]43C)[C@H]12 | 3.24% [100 µM] (active)
Nc1nc(Cl)c2ncn(Cc3cc4c(cc3I)OCO4)c2n1 | 83.2%
Fc1cc2[nH]ncc2c2c3c(c(-c4cn[nH]c4C(F)(F)F)nc12)C1CCC3C1 (stereo not given) | -13% (active)
C=C(C)[C@@H]1CC[C@]2(COCCCN)CC[C@]3(C)[C@H](CC[C@@H]4[C@@](C)(CCCNCCCN)[C@H](C(=C)C)CC[C@]43C)[C@@H]12 | -58.6% [100 µM] (active)
CCCCCCSc1ncnc2nc[nH]c12 | 82.6%
C[C@@H]1C[C@H]2C(=O)O[C@@H](C)[C@H](NC(=O)[C@H](Cc3cc(F)cc(F)c3)NC(=O)Nc3ccc(C4CC4)cc3F)C(=O)N3CCC[C@H]3C(=O)N3CCCC[C@H]3C(=O)N[C@@H](C)C(=O)N2C1 | 28.5%
O=[N+]([O-])c1ccc(O)c(-c2nc3ccccc3s2)c1 | 70%
COc1cc2c(cc1OC(C)=O)C(=O)CCCC2 | 78.8%
COc1ccc(CC(C#N)c2ccc(Cl)cc2)cc1 (stereo not given) | 68.8%
COc1ccc(N(c2nc(-c3ccc([N+](=O)[O-])cc3)cs2)C(C)C)cc1 | 80.4%
C=C(C)[C@@H]1CC[C@]2(C)[C@H](CC[C@@H]3[C@@H]([C@@](C)(O)CCC=C(C)C)CC[C@]32C)[C@@]1(C)CCC(=O)O | -24.2% [100 µM] (active)
CCOc1ccc(S(=O)(=O)Nc2ccc3c(c2)N(S(=O)(=O)CC)CCC3)cc1 | 71.3%
Cc1cnc(N)nc1OCCNC(=O)c1cccc(-c2ccc(S(=O)(=O)Nc3ccc4c(c3)N(C(=O)C3CC3)CCC4)cc2)c1 | 74%
Fc1cc2[nH]ncc2c2c3c(c(-c4cn[nH]c4)nc12)CCCC3 | 1.4% (active)
